According to article PMC7862700, “An all-to-all approach to the identification of sequence-specific readers for epigenetic DNA modifications on cytosine”:

Experiments:
Experiment in all cases: DAPPL (digital affinity profiling via proximity ligation, sequencing); 10 mM Tris-HCl pH 7.5, 50 mM NaCl, 1 mM DTT, 4% glycerol, room temperature, 30 min; GST-TFs on glutathione beads, 16-mer random dsDNA library, 0.1% formaldehyde crosslink after washing; high values mean tight binding
[1] = target: T1, FEV (Homo sapiens, UniProt Q99581 1-238); conditions: protein: recombinant; tags: N-terminal GST; dsDNA, one strand shown
T1 sequence: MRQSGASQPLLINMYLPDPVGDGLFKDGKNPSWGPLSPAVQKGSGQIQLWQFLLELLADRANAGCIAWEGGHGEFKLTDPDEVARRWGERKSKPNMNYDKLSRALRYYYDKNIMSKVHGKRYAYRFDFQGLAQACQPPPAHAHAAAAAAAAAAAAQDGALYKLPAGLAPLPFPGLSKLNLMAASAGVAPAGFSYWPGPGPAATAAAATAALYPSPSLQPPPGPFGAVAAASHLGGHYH
Method in brief: (§1)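 Yeast served to express human transcription factors as GST fusions, which were then captured on glutathione beads and labelled with DNA barcodes. Pooled with a tag-only sample, they were incubated with 200 nmole of a 16-mer random double-stranded DNA library for 30 min at room temperature in Tris/NaCl/DTT/glycerol buffer, washed, crosslinked with 0.1% formaldehyde, ligated by proximity, amplified by PCR and sequenced. Dividing each hexamer's read frequency for a factor by its frequency for the tag-only sample gives the binding signal.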

[2] = target: ETV5 (Homo sapiens, UniProt P41161 1-510); conditions: protein: recombinant; tags: N-terminal GST; dsDNA, one strand shown
Method in brief: as §1

[3] = target: HSF1 (Homo sapiens, UniProt Q00613 1-529); conditions: protein: recombinant; tags: N-terminal GST; chain copies: 3; dsDNA, one strand shown
Method in brief: as §1

[4] = target: T2, SPIC (Homo sapiens, UniProt Q8N5J4 1-248); conditions: protein: recombinant; tags: N-terminal GST; dsDNA, one strand shown
T2 sequence: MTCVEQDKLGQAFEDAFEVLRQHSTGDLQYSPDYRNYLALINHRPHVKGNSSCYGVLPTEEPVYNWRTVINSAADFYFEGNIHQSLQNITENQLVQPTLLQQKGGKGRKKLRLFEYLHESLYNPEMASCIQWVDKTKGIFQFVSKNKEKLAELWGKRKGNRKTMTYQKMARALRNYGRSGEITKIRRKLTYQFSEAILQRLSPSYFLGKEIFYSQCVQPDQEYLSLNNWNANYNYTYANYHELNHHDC
Method in brief: as §1

[5] = target: ELF4 (Homo sapiens, UniProt Q99607 1-663); conditions: protein: recombinant; tags: N-terminal GST; dsDNA, one strand shown
Method in brief: as §1

[6] = target: T3, ELK4 (Homo sapiens, UniProt P28324-2 1-405); conditions: protein: recombinant; tags: N-terminal GST; dsDNA, one strand shown
T3 sequence: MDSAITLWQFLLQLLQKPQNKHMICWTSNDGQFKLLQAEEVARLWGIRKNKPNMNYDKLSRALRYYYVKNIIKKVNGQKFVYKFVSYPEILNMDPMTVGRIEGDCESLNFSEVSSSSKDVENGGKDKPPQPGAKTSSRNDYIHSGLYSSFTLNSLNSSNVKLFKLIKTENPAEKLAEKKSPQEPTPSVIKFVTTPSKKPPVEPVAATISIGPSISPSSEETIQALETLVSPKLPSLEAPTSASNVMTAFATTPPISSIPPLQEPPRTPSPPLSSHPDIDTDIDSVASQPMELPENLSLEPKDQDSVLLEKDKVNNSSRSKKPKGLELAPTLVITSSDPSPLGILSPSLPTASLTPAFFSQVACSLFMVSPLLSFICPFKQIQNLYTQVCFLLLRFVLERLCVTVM
Method in brief: as §1

[7] = target: T4, ETV2 (Homo sapiens, UniProt O00321 1-342); conditions: protein: recombinant; tags: N-terminal GST; dsDNA, one strand shown
T4 sequence: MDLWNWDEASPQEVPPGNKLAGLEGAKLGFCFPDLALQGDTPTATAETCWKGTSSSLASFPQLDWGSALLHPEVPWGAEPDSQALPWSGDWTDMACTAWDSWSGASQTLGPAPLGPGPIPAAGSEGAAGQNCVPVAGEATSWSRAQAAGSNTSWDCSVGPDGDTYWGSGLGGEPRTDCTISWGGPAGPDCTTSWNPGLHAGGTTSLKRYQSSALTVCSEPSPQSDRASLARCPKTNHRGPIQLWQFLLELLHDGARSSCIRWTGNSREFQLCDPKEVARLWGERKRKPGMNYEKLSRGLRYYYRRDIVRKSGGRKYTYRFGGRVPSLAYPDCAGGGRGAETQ
Method in brief: as §1

[8] = target: T5, ELF3 (Homo sapiens, UniProt P78545 1-371); conditions: protein: recombinant; tags: N-terminal GST; dsDNA, one strand shown
T5 sequence: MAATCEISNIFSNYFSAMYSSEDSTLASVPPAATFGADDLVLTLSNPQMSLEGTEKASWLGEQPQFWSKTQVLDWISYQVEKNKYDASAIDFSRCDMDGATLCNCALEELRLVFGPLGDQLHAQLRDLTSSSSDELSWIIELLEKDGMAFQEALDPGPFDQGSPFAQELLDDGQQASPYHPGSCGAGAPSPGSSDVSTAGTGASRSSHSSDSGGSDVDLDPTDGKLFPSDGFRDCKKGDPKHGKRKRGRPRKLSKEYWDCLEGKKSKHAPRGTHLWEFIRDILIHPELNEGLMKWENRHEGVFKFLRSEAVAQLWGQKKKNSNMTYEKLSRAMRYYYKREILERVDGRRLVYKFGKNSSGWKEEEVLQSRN
Method in brief: as §1

[9] = target: CRX (Homo sapiens, UniProt O43186 1-299); conditions: protein: recombinant; tags: N-terminal GST; dsDNA, one strand shown
Method in brief: as §1

[10] = target: ETV1 (Homo sapiens, UniProt P50549 1-477); conditions: protein: recombinant; tags: N-terminal GST; dsDNA, one strand shown
Method in brief: as §1

Chain of ETV1 (P50549 whole entry): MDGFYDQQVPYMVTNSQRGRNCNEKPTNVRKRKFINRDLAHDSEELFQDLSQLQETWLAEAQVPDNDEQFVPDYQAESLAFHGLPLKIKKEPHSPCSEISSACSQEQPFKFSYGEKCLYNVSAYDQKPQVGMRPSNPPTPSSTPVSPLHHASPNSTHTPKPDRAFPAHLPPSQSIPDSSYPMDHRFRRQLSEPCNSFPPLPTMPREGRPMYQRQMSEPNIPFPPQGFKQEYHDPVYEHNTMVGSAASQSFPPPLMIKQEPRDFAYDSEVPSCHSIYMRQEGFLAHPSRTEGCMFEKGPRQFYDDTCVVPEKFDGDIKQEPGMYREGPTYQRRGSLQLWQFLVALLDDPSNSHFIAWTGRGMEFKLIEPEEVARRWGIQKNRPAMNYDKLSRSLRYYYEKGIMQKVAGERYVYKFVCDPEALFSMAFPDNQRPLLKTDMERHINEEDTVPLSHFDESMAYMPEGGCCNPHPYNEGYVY
Chain of HSF1 (Q00613 whole entry): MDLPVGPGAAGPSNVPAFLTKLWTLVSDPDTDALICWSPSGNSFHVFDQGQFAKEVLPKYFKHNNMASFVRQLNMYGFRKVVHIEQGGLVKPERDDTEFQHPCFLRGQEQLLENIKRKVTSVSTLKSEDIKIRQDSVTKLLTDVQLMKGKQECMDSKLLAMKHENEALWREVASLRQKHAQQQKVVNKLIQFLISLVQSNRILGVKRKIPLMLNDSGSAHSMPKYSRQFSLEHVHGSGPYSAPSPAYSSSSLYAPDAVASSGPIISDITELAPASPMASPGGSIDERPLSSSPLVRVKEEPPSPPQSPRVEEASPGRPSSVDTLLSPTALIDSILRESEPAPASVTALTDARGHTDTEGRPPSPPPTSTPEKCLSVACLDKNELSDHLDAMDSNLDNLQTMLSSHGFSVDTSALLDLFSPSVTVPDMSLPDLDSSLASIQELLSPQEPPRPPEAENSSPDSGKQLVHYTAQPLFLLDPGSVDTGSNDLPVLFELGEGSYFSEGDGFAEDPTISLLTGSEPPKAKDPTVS
Chain of CRX (O43186 whole entry): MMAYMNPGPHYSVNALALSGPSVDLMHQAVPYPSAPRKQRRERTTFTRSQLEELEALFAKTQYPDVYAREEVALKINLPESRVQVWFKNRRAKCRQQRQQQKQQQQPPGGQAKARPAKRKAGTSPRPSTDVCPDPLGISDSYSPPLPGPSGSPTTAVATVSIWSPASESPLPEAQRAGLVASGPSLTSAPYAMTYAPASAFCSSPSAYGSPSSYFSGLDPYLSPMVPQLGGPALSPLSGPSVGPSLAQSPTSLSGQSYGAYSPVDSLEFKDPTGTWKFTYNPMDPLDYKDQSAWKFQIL
Chain of ETV5 (P41161 whole entry): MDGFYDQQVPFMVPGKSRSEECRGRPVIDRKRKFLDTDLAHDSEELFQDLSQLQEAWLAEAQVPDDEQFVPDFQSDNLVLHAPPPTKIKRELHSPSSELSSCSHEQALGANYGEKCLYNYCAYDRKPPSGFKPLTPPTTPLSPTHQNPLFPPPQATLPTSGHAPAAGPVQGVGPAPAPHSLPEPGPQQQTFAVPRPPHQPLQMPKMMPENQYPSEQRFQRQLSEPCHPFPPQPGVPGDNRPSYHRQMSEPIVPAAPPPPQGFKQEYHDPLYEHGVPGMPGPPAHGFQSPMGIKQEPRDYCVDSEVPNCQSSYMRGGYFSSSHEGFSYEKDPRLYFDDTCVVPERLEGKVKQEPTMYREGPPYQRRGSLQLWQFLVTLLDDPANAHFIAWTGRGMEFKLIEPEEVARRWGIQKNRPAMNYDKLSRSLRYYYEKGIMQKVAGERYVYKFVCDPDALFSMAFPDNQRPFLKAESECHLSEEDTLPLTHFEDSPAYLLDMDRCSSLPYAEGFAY
Chain of ELF4 (Q99607 whole entry): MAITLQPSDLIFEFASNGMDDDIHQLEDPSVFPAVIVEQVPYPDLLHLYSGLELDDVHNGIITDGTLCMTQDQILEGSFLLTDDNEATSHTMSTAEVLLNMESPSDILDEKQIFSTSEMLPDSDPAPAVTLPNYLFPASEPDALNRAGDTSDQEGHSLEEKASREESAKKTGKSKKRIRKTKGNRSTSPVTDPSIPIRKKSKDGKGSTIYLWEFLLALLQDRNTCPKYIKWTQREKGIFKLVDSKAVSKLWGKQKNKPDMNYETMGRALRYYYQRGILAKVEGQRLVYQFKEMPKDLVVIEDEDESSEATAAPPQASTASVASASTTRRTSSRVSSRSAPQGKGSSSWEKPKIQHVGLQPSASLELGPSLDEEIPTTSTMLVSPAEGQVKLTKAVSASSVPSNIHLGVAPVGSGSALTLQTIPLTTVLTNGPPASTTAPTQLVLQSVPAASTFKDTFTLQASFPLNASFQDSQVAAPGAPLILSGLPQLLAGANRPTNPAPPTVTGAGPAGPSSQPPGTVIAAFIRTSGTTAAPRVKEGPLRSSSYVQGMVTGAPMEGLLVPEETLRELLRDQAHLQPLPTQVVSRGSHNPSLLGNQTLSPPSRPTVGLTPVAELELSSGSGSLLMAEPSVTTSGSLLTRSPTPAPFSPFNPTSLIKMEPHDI

GGTATT
binding signal [1]: 1.1 fold enrichment (6-mer frequency, TF over GST control)
binding signal [2]: 1.16 fold enrichment (6-mer frequency, TF over GST control)
binding signal [3]: 1.39 fold enrichment (6-mer frequency, TF over GST control)
binding signal [4]: 1.14 fold enrichment (6-mer frequency, TF over GST control)
binding signal [5]: 1.12 fold enrichment (6-mer frequency, TF over GST control)
binding signal [6]: 1.14 fold enrichment (6-mer frequency, TF over GST control)
binding signal [7]: 1.12 fold enrichment (6-mer frequency, TF over GST control)
binding signal [8]: 1.1 fold enrichment (6-mer frequency, TF over GST control)
binding signal [9]: 1.66 fold enrichment (6-mer frequency, TF over GST control)
binding signal [10]: 1.16 fold enrichment (6-mer frequency, TF over GST control)

TCAACT
binding signal [1]: 1.36 fold enrichment (6-mer frequency, TF over GST control)
binding signal [2]: 1.26 fold enrichment (6-mer frequency, TF over GST control)
binding signal [3]: 1.2 fold enrichment (6-mer frequency, TF over GST control)
binding signal [4]: 1.32 fold enrichment (6-mer frequency, TF over GST control)
binding signal [5]: 1.27 fold enrichment (6-mer frequency, TF over GST control)
binding signal [6]: 1.36 fold enrichment (6-mer frequency, TF over GST control)
binding signal [7]: 1.41 fold enrichment (6-mer frequency, TF over GST control)
binding signal [8]: 1.37 fold enrichment (6-mer frequency, TF over GST control)
binding signal [9]: 1.34 fold enrichment (6-mer frequency, TF over GST control)
binding signal [10]: 1.26 fold enrichment (6-mer frequency, TF over GST control)

TTTTGC
binding signal [1]: 1.3 fold enrichment (6-mer frequency, TF over GST control)
binding signal [2]: 1.34 fold enrichment (6-mer frequency, TF over GST control)
binding signal [3]: 1.36 fold enrichment (6-mer frequency, TF over GST control)
binding signal [4]: 1.25 fold enrichment (6-mer frequency, TF over GST control)
binding signal [5]: 1.42 fold enrichment (6-mer frequency, TF over GST control)
binding signal [6]: 1.3 fold enrichment (6-mer frequency, TF over GST control)
binding signal [7]: 1.53 fold enrichment (6-mer frequency, TF over GST control)
binding signal [8]: 1.34 fold enrichment (6-mer frequency, TF over GST control)
binding signal [9]: 1.41 fold enrichment (6-mer frequency, TF over GST control)
binding signal [10]: 1.34 fold enrichment (6-mer frequency, TF over GST control)

TCGACC
binding signal [1]: 1.32 fold enrichment (6-mer frequency, TF over GST control)
binding signal [2]: 1.27 fold enrichment (6-mer frequency, TF over GST control)
binding signal [3]: 1.23 fold enrichment (6-mer frequency, TF over GST control)
binding signal [4]: 1.17 fold enrichment (6-mer frequency, TF over GST control)
binding signal [5]: 1.39 fold enrichment (6-mer frequency, TF over GST control)
binding signal [6]: 1.11 fold enrichment (6-mer frequency, TF over GST control)
binding signal [7]: 1.35 fold enrichment (6-mer frequency, TF over GST control)
binding signal [8]: 1.23 fold enrichment (6-mer frequency, TF over GST control)
binding signal [9]: 1.11 fold enrichment (6-mer frequency, TF over GST control)
binding signal [10]: 1.25 fold enrichment (6-mer frequency, TF over GST control)

TATGAT
binding signal [1]: 1.16 fold enrichment (6-mer frequency, TF over GST control)
binding signal [2]: 1.24 fold enrichment (6-mer frequency, TF over GST control)
binding signal [3]: 1.31 fold enrichment (6-mer frequency, TF over GST control)
binding signal [4]: 1.29 fold enrichment (6-mer frequency, TF over GST control)
binding signal [5]: 1.12 fold enrichment (6-mer frequency, TF over GST control)
binding signal [6]: 1.25 fold enrichment (6-mer frequency, TF over GST control)
binding signal [7]: 1.27 fold enrichment (6-mer frequency, TF over GST control)
binding signal [8]: 1.09 fold enrichment (6-mer frequency, TF over GST control)
binding signal [9]: 1.5 fold enrichment (6-mer frequency, TF over GST control)
binding signal [10]: 1.17 fold enrichment (6-mer frequency, TF over GST control)

GATGAT
binding signal [1]: 1.18 fold enrichment (6-mer frequency, TF over GST control)
binding signal [2]: 1.31 fold enrichment (6-mer frequency, TF over GST control)
binding signal [3]: 1.49 fold enrichment (6-mer frequency, TF over GST control)
binding signal [4]: 1.23 fold enrichment (6-mer frequency, TF over GST control)
binding signal [5]: 1.32 fold enrichment (6-mer frequency, TF over GST control)
binding signal [6]: 1.26 fold enrichment (6-mer frequency, TF over GST control)
binding signal [7]: 1.33 fold enrichment (6-mer frequency, TF over GST control)
binding signal [8]: 1.33 fold enrichment (6-mer frequency, TF over GST control)
binding signal [9]: 1.68 fold enrichment (6-mer frequency, TF over GST control)
binding signal [10]: 1.27 fold enrichment (6-mer frequency, TF over GST control)

TTGGTT
binding signal [1]: 1.31 fold enrichment (6-mer frequency, TF over GST control)
binding signal [2]: 1.44 fold enrichment (6-mer frequency, TF over GST control)
binding signal [3]: 1.18 fold enrichment (6-mer frequency, TF over GST control)
binding signal [4]: 1.47 fold enrichment (6-mer frequency, TF over GST control)
binding signal [5]: 1.42 fold enrichment (6-mer frequency, TF over GST control)
binding signal [6]: 1.32 fold enrichment (6-mer frequency, TF over GST control)
binding signal [7]: 1.29 fold enrichment (6-mer frequency, TF over GST control)
binding signal [8]: 1.23 fold enrichment (6-mer frequency, TF over GST control)
binding signal [9]: 1.29 fold enrichment (6-mer frequency, TF over GST control)
binding signal [10]: 1.4 fold enrichment (6-mer frequency, TF over GST control)
